HT1080 IDH1KD tx – qHTS for induction of synthetic lethality in tumor cells producing 2HG: qHTS for the HT-1080-IDH1KD cell line; HT-1080 IDH1 knockdown viability, ATP luminescence, 48 h; Potency, µM (titrated, usually from 46.1 µM), without a hit: top-dose activity, negative = toxicity, hits mostly cytotoxic; 360,000 compounds, 2% hits;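 further: potency means the concentration at half of the fitted maximal effect; 0% = DMSO wells and -100% = cell-free medium wells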
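Assay cells: HT-1080 with IDH1 knockdown, 750 per well, RPMI/5% FBS. Exposure: 48 h at 37 °C following 2 h pre-incubation. Read: CellTiter-Glo luminescence; fitted concentration-response, curve class assigned.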
DT40 TDP1 CPT – qHTS for Inhibitors of human tyrosyl-DNA phosphodiesterase 1 (TDP1): qHTS in cells in presence of CPT. chicken DT40 Tdp1-/-;hTDP1 cells + 20 nM CPT, ATP luminescence, 48 h. Potency, µM (titrated, usually from 46.2 µM), without a hit: at the highest dose activity change, negative = growth inhibition, hits mostly inhibitors. 420,000 compounds, 12% hits. AID 686979, 2013; further: potency means the concentration at half of the fitted maximal effect; nearly all actives have a fitted effect of over 55% in size
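Chicken DT40 Tdp1-/- cells complemented with human TDP1, 400 cells/well, exposed to compounds plus 20 nM camptothecin for at least 48 h at 37 C; viability read as ATP content by CellTiter-Glo luminescence.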
ELG1 DNA repair – qHTS screen for small molecules that inhibit ELG1-dependent DNA repair in human embryonic kidney (HEK293T) cells expressing luciferase-tagged ELG1 | HEK293T ELG1-luciferase reporter, luminescence, 16 h; DNA damage induced by 5-fluorouridine | Potency, µM (highest dose often 46.1 µM), for inactives: at the top dose activity change, negative = inhibition, most hits filed as inhibitors | 330,000 compounds, 2.3% hits; further: potency means the concentration at half of the fitted maximal effect; nearly all actives have a fitted effect of over 55% in size
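DMSO vehicle served as the neutral condition. Each well held 2,000 cells given 5-fluorouridine plus compound; after 16 hr at 37 °C/5% CO2, ONE-Glo was added and luciferase measured 30 min later.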
IL1B secr inh – qHTS for Inhibitors of Inflammasome Signaling: IL-1-beta AlphaLISA Primary Screen; THP-1 LPS/ATP IL-1B secretion, AlphaLISA, 16 h; active compounds read low; activity change, % at 57.5 µM; 360,000 compounds, 4.7% hits; AID 743279, 2014; in the data active means activity change below about -50%; inconclusive means mostly about -30% to -49%
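Secreted IL-1B measured by AlphaLISA bead assay after 16 h compound exposure of THP-1 cells; compounds (final up to 57.5 uM) added 1 h before LPS (250 ng/mL) and ATP (1.25 mM) stimulation; lower signal means less secretion.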
HT1080-NT tox – qHTS for induction of synthetic lethality in tumor cells producing 2HG: qHTS for the HT-1080-NT fibrosarcoma cell line; HT-1080-NT fibrosarcoma viability, CellTiter-Glo ATP luminescence, 48 h; Potency, µM (top dose mostly 46.1 µM), for inactives: at the highest dose activity, negative = less viability, usual class: cytotoxic; 360,000 compounds, 1.6% hits; AID 686970, 2013;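 further: NT is the 2HG producing partner of a matched IDH1 knockdown line; potency means the concentration at half of the fitted maximal effect; 0% = DMSO-treated cells and -100% = media-only wells without cells; nearly all actives have a fitted effect of over 55% in size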
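HT-1080-NT; 750 cells/well; 5% FBS RPMI; 48 h compound, 37 degrees C; CellTiter-Glo luminescence; curve fitting and curve-class assignment.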
TDP1 cell noCPT – qHTS for Inhibitors of human tyrosyl-DNA phosphodiesterase 1 (TDP1): qHTS in cells in absence of CPT; Potency, µM (series often up to 46.2 µM), for the others: top-dose activity change, negative = growth inhibition, hits mostly inhibitors; AID 686978, 2013; 420,000 compounds, 15% hits; DT40 Tdp1-/- hTDP1 cells, no CPT, ATP luminescence, 48 h; further: potency means the concentration at half of the fitted maximal effect; nearly all actives have a fitted effect of over 55% in size
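DT40 Tdp1-/-;hTDP1 cells, no CPT (DMSO vehicle only), 400 cells/well; compounds pin-transferred; ≥48 hr, 37 °C; CellTiter-Glo 30 min RT dark, luminescence read.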
An asterisk follows results filed as active; i = inactive; u = inconclusive; x = no result given; [ ] = dose if it differs, or a comment. Rows were chosen to be rich in hits. Some 19% of all compounds tested hit in one or more screens of this group. Unless noted, the call rests on the fitted dose curve; in most records, active means well fitted curve in the direction sought with a large enough effect; inconclusive means small, poorly fitted or top-dose-only effect, or another doubt; inactive means no such curve, though single readings can be large; an effect the other way counts as inactive or inconclusive. Unless noted, on the % scale 0 is the no-effect control and ±100 the full control effect.

SMILES	HT1080 IDH1KD tx	DT40 TDP1 CPT	ELG1 DNA repair	IL1B secr inh	HT1080-NT tox	TDP1 cell noCPT
COc1ccc(-n2nc(C#N)c(Cl)cc2=O)cc1	13µM*	3.3µM*	u	-106*	7.3µM*	4.6µM*
N#CCCN(Cc1ccccc1)C(C(=O)NC1CCCCC1)c1ccnc2ccccc12 (stereo not drawn)	5%	u	x	u	6%	u
Cc1ccc2oc(-c3ccc(NC(=O)c4cccnc4)cc3)nc2c1	-1%	u	u	-9	-4%	21µM*
Cc1ccc(-n2nc(CO)c(C(=O)NCc3ccccn3)n2)cc1	x	-10%	x	x	x	-14%
COC(=O)c1ccc2nc(-c3ccc(Cl)cc3)c(CC3CCCCC3)n2c1	13%	8.2µM*	x	53	11%	4.1µM*
CN(Cc1ccccc1)C(c1cc2ccccc2o1)c1nnnn1C(C)(C)C (stereo not drawn)	-19%	u	x	-8	-18%	18µM*
COc1ccc(NC(=O)N2CC3(CCN(C(=O)c4cccc(F)c4)CC3)C2)cc1	x	1%	x	x	x	-8%
COc1ccc(/C=C2/SC(=S)N(n3c(C)ccc3C)C2=O)cc1	-1%	u	1%	-8	5%	15µM*
CCOC(=O)c1c(C)nc2c(c1-c1ccc(OC)c(OC)c1)C(=O)c1ccccc1-2	6%	23µM*	-27%	1	-7%	u
COc1cc(/C=N/NC(=O)CCN2CCN(C(c3ccccc3)c3ccccc3)CC2)ccc1O	u	13µM*	-27%	-11	-1%	12µM*
Cc1cc2c(NC(=O)Nc3ccccc3)cccc2nn1	22%	-23%	u	39	24%	u
O=C(N[C@H]1CCC(=O)N(CCSc2ccc(Br)cc2)CC1)OCc1ccccc1	u	15µM*	u	-22	u	16µM*
Cc1ccc2cc(CN(Cc3cccs3)Cc3nnnn3CC3CCCO3)c(=O)[nH]c2c1C (stereo not drawn)	-7%	u	u	12	0%	18µM*
COc1ccc(CCNC(=O)CCS(=O)(=O)c2ccc3c(c2)NC(=O)CO3)cc1OC	2%	-13%	10%	0	17%	28%
COc1ccccc1-c1nn2c(-c3ccco3)nnc2s1	-17%	u	u	-27	-3%	18µM*
Cc1ccc(Nc2nc(N)nc(CSC(=S)N3CCOCC3)n2)cc1	-12%	-4%	u	u	-6%	u
C#C[C@]1(OC(C)=O)CC[C@H]2[C@@H]3CCC4=C/C(=N/O)CC[C@@H]4[C@H]3CC[C@@]21CC	x	u	x	x	x	19µM*
O=C(COC(=O)COc1cccc(C(F)(F)F)c1)Nc1ccc(N2CCOCC2)cc1	0%	-8%	u	10	13%	-14%
O=C(Nc1nnc(-c2ccc(Cl)cc2)o1)C1CCCCC1	-6%	u	4%	8	11%	18µM*
COc1ccc([N+](=O)[O-])cc1NS(=O)(=O)c1ccccc1	11%	-6%	17%	0	6%	-29%
COc1ccc2cc(-c3cc(C(=O)OCC(=O)Nc4c(C)n(C)n(-c5ccccc5)c4=O)c4ccccc4n3)ccc2c1	-1%	13µM*	u	0	9%	10µM*
CCOc1ccc(NC(=O)CSc2oc(-c3ccc(F)cc3)nc2S(=O)(=O)c2ccc(C)cc2)cc1	x	5.8µM*	x	x	x	6.5µM*
O=S1(=O)CC(N2CCN(c3ccccn3)CC2)CN1Cc1ccccc1 (stereo not drawn)	9%	-19%	x	-15	27%	-8%
Cc1c(C(=O)OCc2ccccc2)[nH]c2c1C(=O)CC(c1ccc(N(C)C)cc1)C2 (stereo not drawn)	x	u	x	x	x	-18%
Cc1ccc(SC[C@H](C)CN2CCC(NC(=O)OCc3ccccc3)CCC2=O)cc1 (stereo partly drawn)	u	u	x	-2	u	u
SMILES	HT1080 IDH1KD tx	DT40 TDP1 CPT	ELG1 DNA repair	IL1B secr inh	HT1080-NT tox	TDP1 cell noCPT
COc1ccccc1CNc1ccc(-c2nc(-c3ccncc3)no2)cc1[N+](=O)[O-]	x	-16%	x	x	x	-15%
CCN(CC)S(=O)(=O)c1ccc(C(=O)NNc2nc(-c3ccccc3)c3cc(Br)ccc3n2)cc1	-7%	u	23µM*	u	7%	u
COc1cc(C(=O)Nc2nnc(C3=COCCO3)o2)cc(OC)c1OC	-4%	16%	8%	i	10%	4%
COc1ccc(N2CCN(C(=O)c3cccc(Cn4cc(Cl)cn4)c3)CC2)cc1	-21%	u	x	-4	0%	23µM*
COC(=O)Cc1c(C)c2ccc(OCC(C)=O)c(C)c2oc1=O	2%	-27%	u	-2	4%	u
CC(=O)c1c(C(C)=O)c(C)n(NC(=O)c2ccc(Cl)cc2)c1C	-7%	u	4%	5	-5%	2%
Cc1cc(=O)n2[nH]c(-c3ccc(C(C)(C)C)cc3)cc2n1	u	18µM*	u	-3	u	21µM*
CCC(C(=O)NCc1ccc2c(c1)CCN2C(=O)c1ccc(F)cc1)c1ccccc1 (stereo not drawn)	x	4%	x	x	x	1%
Cc1ccc(Nc2c([N+](=O)[O-])ccc3c2=NC2(CCCCC2)N=3)cc1	3%	16µM*	10%	28	11%	23µM*
CC1(C(=O)NCc2ccccc2)CSCC(=O)N1Cc1cccc(F)c1 (stereo not drawn)	4%	2%	x	8	1%	u
O=C1c2cc(Cl)ccc2OC2(CCNCC2)C12CC(c1ccccc1)=NO2 (stereo not drawn)	-2%	21µM*	11%	u	-11%	16µM*
Cc1cccc(Oc2nc3c(c(=O)n(C)c(=O)n3C)n2C)c1C	x	-16%	x	x	x	-25%
Cc1cc(C)n2nc(C(=O)OCC(=O)c3ccc(F)cc3)nc2n1	12%	-1%	u	10	13%	-4%
CCOC(=O)c1ccc(-n2c(-c3ccco3)nc3ccccc3c2=O)cc1	15%	12µM*	-29%	10	5%	18µM*
COc1ccc(NC(=O)C23CC4CC(CC(Cl)(C4)C2)C3)cc1S(=O)(=O)N1CCOCC1	2%	-22%	16µM*	3	0%	u
CCOc1ccccc1CNC(=O)C1CCCN(c2ncnc3onc(-c4ccc(F)cc4)c23)C1 (stereo not drawn)	x	u	x	x	x	21µM*

Compound activity from PubChem.
